Experimental data reported in PubChem BioAssay.

test system: wheat germ agglutinin (Triticum aestivum), Alexa647-labelled; test: Alexa647-WGA lectin binding to printed small molecules – biochemical, small-molecule microarray, 635/667 nm fluorescence, artefact control for SMM control-protein annotation, profiling panel (AID 1140); conditions: WGA-A647 binding, 635 nm fluorescence, higher = more signal;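 also: score merges 667 nm feature emission with signal to noise over triplicate slides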

SMILES | composite z-score
CC(C)N1CC=CC23O[C@@H]4C=CCOC(=O)[C@@H]4[C@H]2C(=O)N(CCCCCO)[C@@H]3C1=O (stereo not given in full) | 0.0322
[N-]=[N+]=Nc1ccccc1C[C@@]1(C(=O)N2CCCCC2)N=C(c2ccc(OCCCO)cc2)O[C@@H]1c1ccccc1 | 1.31
OCC1C=C(/C=C/c2ccccc2)CN1Cc1ccccc1Br (stereo not given) | 0.94
C=CC[C@@]1(C(=O)N2CCCCC2)N=C(c2ccc(OCCCO)cc2)O[C@@H]1c1ccccc1N=[N+]=[N-] | 1.06
CO[C@H]1O[C@H](CO)[C@@H](OC(=O)Nc2ccc(Oc3ccccc3)cc2)[C@H](OC(=O)Nc2ccc3c(c2)OCO3)[C@@H]1OC(=O)Nc1ccc2c(c1)OCO2 | 0.779
COCCOC(=O)N1C(=O)[C@@]2(c3ccccc31)[C@H](C(=O)N1CCc3cc(OC)c(OC)cc3C1)[C@H]1C(=O)O[C@H](c3ccccc3)[C@H](c3ccccc3)N1[C@@H]2c1ccc(O)cc1 | 0.74
CCCCC(=C=CC[C@@H](O)c1cccc(OCCO)c1)C[C@@H](O)c1ccccn1 | 0.26
CCOC(=O)C[C@H]1[C@H](OC(=O)c2cc3ccccc3oc2=O)[C@@H](NC(=O)CC(C)C)c2cc(OCCCO)ccc2N1C(=O)c1ccccc1 | 0.634
CC(C)(C)OC(=O)CC[C@@]1(C(=O)N2CCCCC2)N=C(c2ccc(OCCCO)cc2)O[C@@H]1c1ccccc1 | 1.27
Cc1ccc(S(=O)(=O)N2C[C@@H](C(=O)O)[C@H](Sc3ccccc3)C[C@H]2c2ccccc2)cc1 | 1.03
O=C1[C@H]2C=C(Br)[C@H](C[C@@H]2OCCCCCCO)[C@@]12CO2 | -2.03
COc1ccc(C(=O)Nc2cccc(CN3C(=O)[C@]4(O[C@H](CCn5cc(CCO)nn5)[C@@H]([Si](C)(C)c5ccc(OC)cc5)[C@@H]4C)c4ccccc43)c2)cc1 | 0.351
C=C[C@H](C)[C@@H](OC(=O)Nc1ccc(SC)cc1)c1ccc(O)c2ccccc12 | 0.108
COCCOC(=O)N1C(=O)[C@@]2(c3cc(C#CC4(O)CCCCCC4)ccc31)[C@H](C(=O)Nc1nc3ccccc3s1)[C@H]1C(=O)O[C@H](c3ccccc3)[C@H](c3ccccc3)N1[C@@H]2c1ccccc1OCCO | 1.08
C=CCC(OC(C)=O)[C@@H]1[C@@H](N(Cc2ccc(-c3ccccc3)cc2)C(=O)Cc2ccc(F)cc2)c2cc(OCCCO)ccc2N1C(=O)c1ccc2ccccc2c1 (stereo not given in full) | -0.117
CN(C)CCCC[C@@H]1NC(=O)[C@H]2C[C@@H](C(=O)NCCCCCN)[C@@H](c3cccc(OCCO)c3)N2C1=O | 1.48
C=CC[C@]1(C(=O)NCc2ccccc2)N=C(c2ccc(OCCCO)cc2)O[C@H]1c1ccccc1CN=[N+]=[N-] | 0.666
O=C(CS)NCCCCCNC(=O)[C@@H]1C[C@@H]2C(=O)NCC(=O)N2[C@@H]1c1ccc(O)cc1 | -0.855

SMILES | composite z-score
C=CCC(OC(C)=O)[C@@H]1[C@@H](N(Cc2ccc(-c3cccc(C(F)(F)F)c3)o2)C(=O)c2cccc3ccccc23)c2cc(OCCCO)ccc2N1C(=O)Cc1ccc2ccccc2c1 (stereo not given in full) | 0.178
C=CCC(OC(C)=O)[C@@H]1[C@@H](N(Cc2ccc(-c3cccc(C(F)(F)F)c3)o2)C(=O)Cc2ccc(OC)cc2)c2cc(OCCCO)ccc2N1C(=O)c1ccc2ccccc2c1 (stereo not given in full) | -0.145
CC(C)CN1C(=O)[C@@]2(c3ccc([N+](=O)[O-])cc3)CC(=O)N(C3CCCCC3)[C@@H]2c2ccc(CO)cc21 | 0.428
O=C1C2C=CC(C(O)C=Cc3ccc([N+](=O)[O-])cc3)N(n3cnnc3)C2C(=O)N1Cc1ccccc1 (stereo not given) | 0.941
O=C1O[C@H](c2ccccc2)[C@H](c2ccccc2)N2[C@H]1[C@@H](C(=O)NC[C@H](O)c1ccccc1)[C@]1(C(=O)Nc3ccc(C#CC4=CCCCC4)cc31)[C@H]2c1ccccc1OCCO | 1.05
O=C1NC(=O)C2C1C=CC(C(O)c1ccc(I)cc1)N2Nc1ccc(Cl)cc1Cl (stereo not given) | 0.661
CC(C)CCC[C@@H](C)[C@H]1CC[C@@]2(C)C3=C(CC[C@]12C)[C@@]1(C)CC[C@H](OC(=O)c2ccc(C(F)(F)F)nc2)C(C)(C)C1CC3 (stereo not given in full) | 0.231
CC(C)(C)OC(=O)CC[C@]1(C(=O)NCCN2CCOCC2)COC(c2ccc(OCCCO)cc2)=N1 | 0.253
CN1C(=O)C2C=CC(C(O)c3ccccc3)N(N3CCCCC3)C2C1=O (stereo not given) | 0.573
CC[C@@H]1C=C(C(=O)O)[C@H](c2cccc3ccccc23)N1S(=O)(=O)c1ccc(C)cc1 | 0.302
C=CCNC(=O)[C@H]1[C@@H]2C(=O)O[C@@H](c3ccccc3)[C@@H](c3ccccc3)N2[C@@H](c2ccc(OCCO)cc2)[C@]12C(=O)Nc1ccc(C#CCC(C(=O)OC)C(=O)OC)cc12 | 0.887
C=CCN1Cc2ccccc2[C@@H]2OC(c3ccc(OCCCO)cc3)=N[C@]2(CCS(=O)(=O)c2ccccc2)C1=O | 0.393
C[N+](C)(C)CCCC[C@@H]1NC(=O)[C@H]2C[C@@H](C(=O)NCCCCCCNC(=O)CS)[C@@H](c3ccc(O)cc3)N2C1=O | -1.07
CC(=O)Nc1cc(Br)ccc1C(=O)NCc1ccccc1 | 0.674
O=C1C2C=CC(C(O)c3ccc4c(c3)OCO4)N(Nc3ccc([N+](=O)[O-])cc3)C2C(=O)N1c1ccccc1 (stereo not given) | 0.0897
COc1ccc(C(O)C2C=CC3C(=O)N(C)C(=O)C3N2N(c2ccccc2)c2ccccc2)c2ccccc12 (stereo not given) | 1.07
COc1cc2c(cc1O)C=[N+](Cc1cc3c(cc1Br)OCO3)CC2 | 0.248
